Measured values as given in paper PMC4336329 (PLoS ONE, 2015).
About 14,000 (4.5%) of roughly 310,000 compounds showed an effect of 50% or more. Effects have a minus sign here. Only a selection was taken, and strong results are over-represented in it overall.

target: human ether-à-go-go-related gene (hERG) potassium channel (human, UniProt Q12809); experiment: primary screen, population patch clamp on CHO cells stably expressing hERG; higher = less effect of the substance
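Note: peak tail current of the secondary pulse compared with the same well before compound.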

human ether-à-go-go-related gene (hERG) potassium channel, sequence (Q12809 whole entry, looked up): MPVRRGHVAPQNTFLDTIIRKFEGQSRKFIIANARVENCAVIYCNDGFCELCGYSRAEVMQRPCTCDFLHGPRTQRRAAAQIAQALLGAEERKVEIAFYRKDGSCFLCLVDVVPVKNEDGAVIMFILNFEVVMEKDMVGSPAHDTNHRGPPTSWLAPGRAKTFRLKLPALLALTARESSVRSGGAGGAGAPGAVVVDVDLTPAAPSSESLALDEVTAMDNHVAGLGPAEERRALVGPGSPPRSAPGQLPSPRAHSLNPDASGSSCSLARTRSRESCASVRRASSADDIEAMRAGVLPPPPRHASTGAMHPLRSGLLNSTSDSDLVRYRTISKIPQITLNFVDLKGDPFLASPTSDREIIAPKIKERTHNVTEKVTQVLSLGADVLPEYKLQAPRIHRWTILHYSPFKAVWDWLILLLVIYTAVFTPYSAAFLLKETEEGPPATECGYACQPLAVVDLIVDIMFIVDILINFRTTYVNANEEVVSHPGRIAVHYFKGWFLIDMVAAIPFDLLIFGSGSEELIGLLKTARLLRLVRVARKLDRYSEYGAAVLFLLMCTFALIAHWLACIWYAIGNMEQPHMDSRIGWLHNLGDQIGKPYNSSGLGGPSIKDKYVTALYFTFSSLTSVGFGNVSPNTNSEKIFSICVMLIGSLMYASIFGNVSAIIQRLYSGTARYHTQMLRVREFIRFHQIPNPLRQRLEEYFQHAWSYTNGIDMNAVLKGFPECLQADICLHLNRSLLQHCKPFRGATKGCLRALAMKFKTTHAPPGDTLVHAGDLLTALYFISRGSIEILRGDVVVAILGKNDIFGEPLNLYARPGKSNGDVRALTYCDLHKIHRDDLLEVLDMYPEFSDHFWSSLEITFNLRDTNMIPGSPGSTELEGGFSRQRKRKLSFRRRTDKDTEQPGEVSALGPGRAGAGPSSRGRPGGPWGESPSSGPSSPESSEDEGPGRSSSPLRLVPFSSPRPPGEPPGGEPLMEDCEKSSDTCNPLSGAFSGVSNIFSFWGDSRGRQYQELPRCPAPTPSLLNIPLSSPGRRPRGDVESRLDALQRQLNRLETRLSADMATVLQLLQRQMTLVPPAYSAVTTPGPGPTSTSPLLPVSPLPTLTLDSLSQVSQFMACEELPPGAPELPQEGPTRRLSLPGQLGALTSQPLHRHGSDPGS

SMILES | hERG current change (%, negative = inhibition) at 10uM
O=C(COC(=O)C1CC(=O)N(CCc2ccccc2)C1)c1ccc[nH]1 (stereo not drawn) | -41.8%
OC(COc1cc(Cl)c(Cl)cc1Cl)CN1CCN(c2ncccn2)CC1 (stereo not drawn) | -11.3%
Cl.c1cc(CNC23CC4CC(CC(C4)C2)C3)ccn1 | -20.2%
Cl.OCCN1CCN(CCOc2ccccc2-c2ccccc2)CC1 | -24.1%
N#CC(Cc1ccc(OC(F)F)cc1)c1nc2ccccc2[nH]1 (stereo not drawn) | -70.1%
COCCc1nnc(NC(=O)Cc2ccccc2)s1 | 4.67%
Cc1cc(C)n(CCOc2ccc(Br)cc2)n1 | 1.08%
Cc1ccc(CN2CCN(Cc3cnn(-c4ccc(F)cc4)c3)CC2CCO)o1 (stereo not drawn) | -56.1%
Cc1ccc(-c2csc(NC(CO)c3nc4ccccc4n3CCOCCO)n2)cc1 (stereo not drawn) | -47.3%
Cc1c(Br)cc(C(=O)N2CCCC2)c(C)c1C | 0.525%
CC(OC(=O)CNC(=O)c1ccco1)C(=O)Nc1ccc(Cl)cn1 (stereo not drawn) | -11.4%
O=C(CCN1CCN(c2ccccc2)CC1)N/N=C/c1ccc([N+](=O)[O-])o1 | -73.4%
CCC1(C)Cc2c(sc3nc(SC)nc(NCCN(C)C)c23)CO1 (stereo not drawn) | -42.9%
CCOC(=O)C1CCN(c2nc(-c3ccc(C)cc3)nc3ccccc23)CC1 | 15.4%
CCOP(=O)(OCC)C(NC(=O)Nc1cccc(Cl)c1)C(N)=O (stereo not drawn) | 8.47%
CC(C)CCN(Cc1ccco1)S(=O)(=O)c1csc(C(N)=O)c1 | -14.9%
CC1(c2ccccc2)CC(C)(C)N2C(=O)/C(=C3\SC(=S)NC3=O)c3cccc1c32 (stereo not drawn) | -0.561%
CN1CCN(c2nc3c(c(=O)[nH]c(=O)n3C)n2Cc2ccc(Cl)cc2)CC1 | -15.5%
O=S(=O)(Nc1ccc2nc(-c3ccco3)[nH]c2c1)c1ccccc1 | -58.4%
CCCc1cc2c(cc1NC(=O)c1ccccc1F)OCO2 | -11.3%
CC(=O)c1ccc(NC(=O)/C(=C\c2cccs2)NC(=O)c2ccco2)cc1 | 17.9%
COCCN(CC(=O)Nc1cccc(C)c1C)C(=O)c1cc2ccccc2cc1OC | -26.7%
CCc1noc(C)c1C(=O)Nc1cccc(S(=O)(=O)N(C)c2ccccc2)c1 | -22.1%

SMILES | hERG current change (%, negative = inhibition) at 10uM
COc1ccc2[nH]c(=O)c(-c3nnn(-c4ccccc4)n3)cc2c1 | -1.01%
COC(=O)c1ccc(COc2ccc(F)cc2)o1 | -27.4%
CC1(C)CC(=O)C2=C(C1)NC(=O)NC2c1ccc(Cl)cc1 (stereo not drawn) | 17.3%
Cc1ccc(N(C(=O)c2ccc(S(=O)(=O)N3CCOCC3)cc2)C2C=CS(=O)(=O)C2)cc1 (stereo not drawn) | 3.58%
CN1CCC(=O)N([C@H](CSc2ccccc2)Cc2ccccc2)CC1 | -45.8%
CCOC(=O)/C(C#N)=C\C=C1C=CN(C)C=C1 | 0.0919%
N#C/C(=C/c1cccc(C(F)(F)F)c1)c1nc(CCN2C(=O)c3ccccc3C2=O)cs1 | -0.904%
COc1ccc(/C=C/CN2CCCC(CCC(=O)NCc3ccc(F)c(F)c3)C2)cc1 (stereo not drawn) | -72.8%
NC(=O)c1ccsc1NC(=O)COC(=O)C1CCCN1C(=O)c1cccs1 (stereo not drawn) | -63%
O=C(O)CCCSc1nccn1-c1ccccc1 | 22.3%
O=C(NN1C(=O)C2C3C=CC(C4CC34)C2C1=O)c1ccc(Br)cc1 (stereo not drawn) | 22.8%
Cc1cc(C(=O)N2CCCC(CCC(=O)N3CCN(c4ccccn4)CC3)C2)c(C)o1 (stereo not drawn) | -9.16%
O=C(CN1C(=O)S/C(=C\c2ccc(Cl)cc2)C1=O)NCCCn1ccnc1 | -68.2%
CCOc1ccccc1N1CC(C(=O)Nc2c(C)n(C)n(-c3ccccc3)c2=O)CC1=O (stereo not drawn) | 20.7%
O=C(OCc1ccccn1)C1CCN(C(=O)c2ccc(Cl)cc2)CC1 | -36%
O=C(NC1CCOCC1)C1CCC(=O)N(Cc2cccc(C(F)(F)F)c2)C1 (stereo not drawn) | 13.7%
CCc1c(C)sc(NC(=O)c2cc(-c3cc(OC)ccc3OC)on2)c1C#N | 3.3%
O=C(Nc1ccc(Cl)cc1)c1cccc(S(=O)(=O)Nc2ccccn2)c1 | -6.23%
CCN1CCN(c2ccc([N+](=O)[O-])cc2C(=O)c2ccc(Cl)cc2)CC1 | -72.8%
COc1ccc(CCC(=O)Nc2nc3ccccc3[nH]2)cc1OC | -55.7%
CCCCC1(c2ccc(F)cc2)NC(=O)N(CC(=O)N2CCN(C(=O)c3ccco3)CC2)C1=O (stereo not drawn) | -52.6%
Cc1ccc(NS(=O)(=O)c2cccc(C(=O)NCC(c3cccs3)N3CCOCC3)c2)cc1 (stereo not drawn) | -14.3%
Cc1cc(-c2ccc(Cl)cc2)n2nc(C)cc2n1 | 4.45%

SMILES | hERG current change (%, negative = inhibition) at 10uM
COc1ccc(-c2csc(N3CCN(S(=O)(=O)c4ccc5c(c4)NC(=O)CO5)CC3)n2)cc1 | 17.2%
CCOC(=O)C1CCN(S(=O)(=O)c2ccc(C)cc2)CC1 | 3.36%
COc1ccccc1/C=C/CN1CCCCC1 | -2.31%
O=[N+]([O-])c1ccc(N=Nc2ccc(O)cc2O)cc1 | 28.4%
Cc1ccc(CSCc2ccc(C(=O)O)o2)cc1 | 21.8%
Cc1ccc(CNC(=O)C2CCN(S(=O)(=O)N3CCCC3)CC2)cc1 | 0.472%
CCOc1cc(-c2nc3c(C)cccn3c2NCC2CCCO2)ccc1O.CNC.Cl (stereo not drawn) | -43.9%
CCCCN(CCCC)CCNC(=O)c1cn(CC)c2ccc(S(=O)(=O)N(C)C3CCCCC3)cc2c1=O | -82.5%
O=C(NCCN1C(=O)S/C(=C\c2ccc(OC(F)F)cc2)C1=O)c1cnccn1 | -57.1%
Cc1ccc(CN2CCN(CCCn3cccn3)CC2CCO)cc1 (stereo not drawn) | -66.9%
CC(C)Nc1ccc(-n2nc3ccccc3[n+]2[O-])cc1 | 6.09%
CCN(CC(=O)Nc1ccc(NC(C)=O)cc1)C(=O)Cc1cccc2ccccc12 | 4.98%
CCOC(=O)c1cc2c(=O)n3cccc(C)c3nc2n(CCCOC)c1=NC(=O)c1cccnc1 | -78.6%
CCN(CC)CCNC(=O)Cn1c(C)cc2ccccc2c1=O | 1.83%
COCCCNc1ncnc2sc3c(c12)CCC(C)C3 (stereo not drawn) | -24.5%
O=C(CN1CCN(Cc2ccccc2Cl)C1=O)NCc1cccnc1 | -1.97%
COCCNC(=O)c1cc2c(=O)n3cccc(C)c3nc2n(Cc2ccncc2)c1=N | -70%
FC(F)(F)c1cc(-c2ccccc2)nc2ncnn12 | 7.8%
COc1ccc(N2CCN(C(=O)CCc3ccccc3)CC2)cc1 | -9.27%
Cc1sc2nc(C)n(/N=C/c3ccccc3O)c(=O)c2c1C | -7.37%
O=C1c2ccccc2C(=O)N1CCN1CCCCC1 | -6.2%
Clc1ccc(-n2ncc3c(NCCN4CCOCC4)ncnc32)cc1 | -34.7%
Cc1cc(OCC#N)nc(N)n1 | 3.69%

SMILES | hERG current change (%, negative = inhibition) at 10uM
COC(=O)Cn1c(=NC(=O)CCS(=O)(=O)c2ccccc2)sc2c(OC)ccc(OC)c21 | 6.2%
O=C(c1cnn(C(=O)c2cccc(S(=O)(=O)N3CCOCC3)c2)c1)c1cc(Cl)cc(Cl)c1O | -44.5%
C/C(=N\N1CCN(Cc2ccccc2Cl)CC1)c1ccc(F)cc1 | 2.05%
O=C(COc1ccc(Br)cc1)NCc1ccccn1 | -8.53%
COc1cc(C(=O)Nc2ccc(S(=O)(=O)N3CCc4ccccc43)cc2)cc(OC)c1OC | -4.14%
c1ccc(CCc2cn(C[C@H]3CC[C@@H]([C@@H]4CC[C@H](Cn5cc(CCc6ccccc6)nn5)O4)O3)nn2)cc1 | -38.2%
COc1cc2nc(N3CCN(C(=O)[C@H]4COc5ccccc5O4)CC3)nc(N)c2cc1OC | -37.7%
O=C(O)COc1ccc(Cl)cc1Cl | 7.53%
O=P1(O)C=C(c2ccccc2)OC(c2ccccc2)=C1 | 23.9%
Cc1cccc(C(=O)NNC(=O)c2ccccc2-n2cccc2)c1 | 11.7%
CC(=O)Nc1ccc(N(C(=O)CNC(=O)c2cccs2)C(C(=O)NCC2CCCO2)c2ccccc2)cc1 (stereo not drawn) | 13.2%
CC(OC(=O)CCN1C(=O)c2cccc([N+](=O)[O-])c2C1=O)C(=O)Nc1cc(Cl)cc(Cl)c1 (stereo not drawn) | -68.6%
CCCC(Oc1ccc(Br)cc1)c1nc2c3cc(OC)c(OC)cc3nc(=S)n2[nH]1 (stereo not drawn) | 14.5%
Cn1c(=O)c2c(nc(NCc3ccc4c(c3)OCO4)n2C)n(C)c1=O | -13.1%
Cc1ccc(C)c(Nc2cc(C)nc(-c3ccccc3O)n2)c1 | 15%
C=CCNc1ncnc2ccccc12 | 22.5%
Nc1c(Cl)c(Cl)nc(C(=O)OCC(=O)NC2CCCCC2)c1Cl | -58.2%
Cc1c(C)n(CC(O)CNc2ccccc2)c2ccccc12.O=C(O)C(=O)O (stereo not drawn) | 23.1%
CC(C)CCn1c(=O)c2ccccc2n2c(CCC(=O)NC3CCN(Cc4ccccc4)CC3)nnc12 | -49.6%
CCOC(=O)c1ccc(NC(=O)c2ccc3c(c2)C(=O)N(CC2CCCO2)C3=O)cc1 (stereo not drawn) | -1.87%
C#CCNC(=O)C1=C[C@@H](c2ccccc2)C[C@@H](OCCCCO)O1 | -13.4%
